Compound activity from PubChem.
Compounds with a hit are over-represented: about 4.6% of the library has one in this group of screens.
TRHR agonist = qHTS for Small Molecule Agonists and Allosteric Enhancers of Human TRH Receptor: Primary Screen for Agonists; Thyrotropin-releasing hormone receptor (Homo sapiens), P34981; TRHR cells, calcium flux fluo-8, FDSS agonist mode; activation, % at 2 µM; 360,000 compounds, 0.18% hits; AID 493084, 2011
Target sequence (P34981 whole entry, looked up): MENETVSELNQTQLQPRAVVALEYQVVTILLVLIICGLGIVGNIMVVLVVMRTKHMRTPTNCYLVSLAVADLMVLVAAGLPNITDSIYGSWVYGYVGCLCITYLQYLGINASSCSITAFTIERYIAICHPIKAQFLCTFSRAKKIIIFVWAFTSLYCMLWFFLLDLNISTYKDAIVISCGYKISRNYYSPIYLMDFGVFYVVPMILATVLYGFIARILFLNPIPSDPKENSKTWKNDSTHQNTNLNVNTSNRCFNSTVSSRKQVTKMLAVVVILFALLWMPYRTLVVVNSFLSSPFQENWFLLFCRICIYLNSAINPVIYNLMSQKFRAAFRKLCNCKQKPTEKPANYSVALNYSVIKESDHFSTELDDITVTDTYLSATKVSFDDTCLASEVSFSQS
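TRHR-expressing cells, plated overnight in medium with 10% serum, were loaded with fluo-8 calcium dye at room temperature. After a 10 s baseline, library compound was pin-added and calcium release was recorded kinetically (ex 480/em 530) as agonist response.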
TRHR enhancer = qHTS for Small Molecule Agonists and Allosteric Enhancers of Human TRH Receptor: Primary Screen for Enhancers. AID 493056, 2011. enhancement, % at 2 µM. Thyrotropin-releasing hormone receptor (Homo sapiens), P34981. TRHR cells, fluo-8 calcium fluorescence, EC20 TRH enhancement. 360,000 compounds, 0.66% hits; in the data active means enhancement above about 30%
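Enhancer read-out: after compound pinning and an initial kinetic agonist-mode read, an EC20 of TRH (10 nM final) was injected and fluo-8 calcium signal (Ex 480/Em 530) followed at 1 s/cycle for 100 cycles in TRHR-expressing cells.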
D1 ag = Allosteric Agonists of the Human D1 Dopamine Receptor: qHTS; D(1A) dopamine receptor (Homo sapiens), P21728; HEK293 T-REx D1 cells, calcium flux, agonist mode; activation, % at 2 µM; 360,000 compounds, 1% hits; AID 504660, 2011
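Inducible HEK293 T-REx D1 cells, force-coupled to calcium signalling, were plated at 4000 cells/well with tetracycline and held overnight at 30 C. After no-wash calcium dye loading, compound-evoked calcium rise over 180 s flagged agonists.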
D1 PAM = Potentiators of Human D1 Dopamine Receptor: qHTS; 360,000 compounds, 0.036% hits; potentiation, % at 10 µM; HEK293 TREx D1 cells, calcium flux, dopamine EC20 potentiation; AID 504651, 2011; in the data active means potentiation above about 30%
D1 antagonist = Antagonist of Human D 1 Dopamine Receptor: qHTS; D(1A) dopamine receptor (Homo sapiens), P21728; HEK293 TREx D1 cells, calcium flux, dopamine EC80; stronger effect = lower value; activity change, negative = inhibition, % at 10 µM; 360,000 compounds, 3.2% hits; in the data active means activity change below about -30%
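Tetracycline-induced HEK293 Trex D1 cells, force-coupled to calcium, dye-loaded; compounds added and read 180 s, then EC80 dopamine added and calcium flux tracked kinetically another 180 s.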
A number is an active result; – = inactive; · = no result given. Unless noted, no stated cut-off is given here; in the data, active means activation above about 30%; inactive means the rest.

SMILES	TRHR agonist	TRHR enhancer	D1 ag	D1 PAM	D1 antagonist
COc1ccc(C(=O)n2nc(-c3ccccc3)nc2N)cc1OC	–	–	–	–	-34
Cn1nnnc1SCC(=O)c1cccs1	–	–	–	–	–
CN(CC(=O)Nc1ccc(Cl)c(C(F)(F)F)c1)C(=O)c1cccs1	–	–	–	–	-51
Cc1onc(-c2ccccc2Cl)c1C(=O)NCc1nc(-c2ccc(C(F)(F)F)cc2)no1	–	–	–	–	-37
Cc1ccccc1NC(=O)C1CCN(C(=O)c2cnn(-c3ccccc3)c2-n2cccc2)CC1	–	–	–	–	–
CCCCC(=O)NNC(=S)NC(=O)c1ccc([N+](=O)[O-])cc1	–	–	–	–	–
O=C(CNC(=O)c1ccc(Br)o1)Nc1ccncc1	–	–	–	–	-64
CCCCNC(=O)CNC(=S)N(Cc1ccccc1F)C1CCCCC1	–	–	–	–	-36.7
CCOc1ccc(/C=N/NC(=O)C(O)c2ccccc2)c(O)c1 (stereo unspecified)	–	–	–	–	-32.7
CCCc1cc(=O)[nH]c(Nc2cc(Cl)cc(Cl)c2)n1	–	–	–	–	–
CCC(C)NC(=O)c1ccc2c(c1)N(Cc1cccc(Cl)c1)C(=O)c1ccccc1S2=O (stereo unspecified)	–	–	–	–	–
CSc1cccc(NC(=O)N2CCN(c3cc(-c4noc(C)n4)ccc3C)CC2)c1	–	–	–	–	–
COCCN(Cc1nc2ccccc2c(=O)[nH]1)C(=O)COc1c(C)cc(Cl)cc1C	–	–	–	–	–
COc1ccc(-c2nc(CN3CCC(C(=O)NCc4ccc(C)cc4)CC3)c(C)o2)cc1OC	–	–	–	–	-31
CC(=O)CSc1ccc(-c2nc3ccccc3[nH]2)cn1	–	–	–	–	–
CN(Cc1ccccc1F)C(=O)c1ccc(Oc2ccccc2)cc1	–	–	–	–	-31
COC(=O)CN1C(=S)N(c2ccc(Cl)cc2)C(=O)C1CC(=O)Nc1ccc(F)cc1 (stereo unspecified)	–	–	–	–	–
Cc1ccc(NC(=O)CCc2ccc(C)o2)c(C)c1	–	–	32	–	–
Cc1nc2ccc(S(=O)(=O)NC(C(=O)N3CCn4c3nc3ccccc34)C(C)C)cc2s1 (stereo unspecified)	–	–	–	–	-55
CCOC(=O)c1sc2ncn(CC(=O)Nc3cc(C)cc(C)c3)c(=O)c2c1C	–	–	–	–	–
O=C(NCCOc1ccccc1)c1cccc(S(=O)(=O)NCc2ccccc2)c1	–	–	–	–	-38
COc1ccc(CCNc2nccn(-c3ccc(C)c(C)c3)c2=O)cc1OC	–	–	–	–	-44
CCCn1c2ccccc2c2cnn(CC(=O)NCCCN(Cc3ccccc3)C(C)C)c(=O)c21	–	–	–	–	–
O=C(N/N=C/c1ccc(-c2ccccc2[N+](=O)[O-])o1)c1cncc(Br)c1	–	–	–	–	–
Cc1oc(-c2cccc(Cl)c2)nc1CN1CCC(C(=O)NCCCN2CCN(c3cccc(Cl)c3)CC2)CC1	–	–	67	–	-39
SMILES	TRHR agonist	TRHR enhancer	D1 ag	D1 PAM	D1 antagonist
CC1CCCN(CC(=O)N2c3ccccc3Sc3ccccc32)C1 (stereo unspecified)	–	36	–	–	–
COc1ccc(-c2c3c(nc4sc(C(=O)Nc5cccc(OC)c5)c(N)c24)CC(C)(C)CC3=O)cc1	–	–	–	–	–
COc1ccc(C(=O)c2cnc3cc4c(cc3c2C)OCO4)cc1	–	–	–	–	-30.2
O=c1[nH]c(CN2CCN(c3ccc(O)cc3)CC2)nc2scc(-c3ccc(Cl)cc3)c12	–	–	–	–	-33
Cc1cc(-c2ccc(C)c(S(=O)(=O)Nc3cccc(C)n3)c2)on1	–	–	–	–	-44.2
CCCCN1C(=O)C(O)(c2c[nH]c3ccccc23)c2cc(Br)ccc21 (stereo unspecified)	–	–	–	–	–
COc1ccc(Cn2c(=O)[nH]c3cc(C(=O)N4CCN(c5cc(Cl)ccc5C)CC4)ccc3c2=O)cc1	–	–	–	–	–
COc1ccccc1NC(=O)c1ccc2ccccc2c1	–	–	–	–	–
COc1cccc(NC(=O)N2CCN(c3cccc(C)c3)C(C)C2)c1 (stereo unspecified)	–	–	–	–	-83
CCOc1ccccc1CNC(=O)C(CC)n1nc(C)c2c(C)n(-c3ccccc3)nc2c1=O (stereo unspecified)	–	–	–	–	–
O=C(CN1C(=O)NC2(CCCC2)C1=O)NNC(=O)c1ccc(F)cc1	–	–	–	–	–
CCCc1ccc(-c2cc(NC(=O)CSc3n[nH]c(N)n3)n(-c3ccccc3)n2)cc1	–	–	33	–	–
CCCCc1ccc(S(=O)(=O)NCCc2ccncc2)cc1	–	–	–	–	-45
Cc1ccc(NC(=O)C2CCCN(c3ncnc4c3nc3n4CCCCC3)C2)c(Br)c1 (stereo unspecified)	–	–	–	–	–
COCCCNC(=O)CCc1c(C)c2cc3c(C)coc3cc2oc1=O	–	–	–	–	-56
CCOC(=O)C(Cc1ccc(O)cc1)NC(=O)CCc1c[nH]c2ccccc12 (stereo unspecified)	–	–	37.4	–	–
Cc1cc2oc(=O)c(CC(=O)NCCc3ccccc3F)c(C)c2c2occ(C(C)(C)C)c12	–	–	–	–	–
CCc1nc2ccccc2c(C(=O)NCc2ccccc2)c1C	–	–	–	–	-48.8
O=C(CCC(=O)Nc1cccc2ccccc12)N/N=C/c1ccco1	–	–	–	–	–
CC1(c2cccc(Br)c2)NC(=O)N(CC(=O)N2CCN(C(=O)c3ccco3)CC2)C1=O (stereo unspecified)	–	–	–	–	–
COc1ccc(/C=C/C(=O)c2ccccc2)cc1COc1ccccc1F	–	–	38.1	–	–
Cc1ccc(/C=C2\Oc3c(ccc(O)c3CN3CCN(CCO)CC3)C2=O)cc1	–	–	32	–	–
O=C(NCCCN1CCOCC1)c1ccccc1N1C(=O)[C@@H]2Cc3c([nH]c4ccccc34)C(c3cccc(Cl)c3)N2C1=O (stereo partly specified)	–	–	–	–	-46
C/C(=N\NC(N)=O)c1ccc(-n2ccnc2)cc1	–	–	–	–	-44
CC1CCN(C(=O)c2cc3c(=O)n(C)c4ccccc4c3s2)CC1	–	–	–	–	-30.8
CCCCNC(=O)CCc1c(C)nc2cc(-c3ccccc3)nn2c1C	–	–	–	–	–
c1ccc2c(c1)nc(N1CCOCC1)c1c3ccccc3[nH]c21	–	–	–	–	-56.9
